Laboratory results from the supplement of paper PMC10515830.
Where a name gives a salt, the structure may show the parent alone.

Columns and labels:
Details in all cases: 10 µM; exposure time 6 h
[1] = system: Danio rerio larvae (5 dpf); test: difference in excitability vs DMSO (percentage points); higher = more excitable than DMSO
How it was run: (§1)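 In 96-well plates, 48 wild-type zebrafish larvae aged 5 dpf per compound received 100 µL egg water with library compound at 10 µM final for 6 h. Three hours into this, a 3-h programme of moving lines and 100 ms, 400Hz tones ran at 28.5 ℃ while plates were photographed every 6 s. Z-LaP Tracker scored the behaviours, and each is given as the compound mean minus the vehicle control mean in percentage points.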

[2] = system: Danio rerio larvae (5 dpf); test: difference in startle response vs DMSO (percentage points); higher = stronger startle than DMSO
How it was run: as §1

[3] = system: Danio rerio larvae (5 dpf); test: difference in activity during first hour vs DMSO (percentage points); higher = more activity than DMSO
How it was run: as §1

[4] = system: Danio rerio larvae (5 dpf); test: difference in habituation to acoustic stimuli vs DMSO (percentage points); higher = more habituation than DMSO
How it was run: as §1

[5] = system: Danio rerio larvae (5 dpf); test: difference in combined optomotor response to red, green and blue moving lines vs DMSO (percentage points); higher = stronger optomotor response than DMSO
How it was run: as §1

Compound | difference in excitability [1] | difference in startle response [2] | difference in activity during first hour [3] | difference in habituation to acoustic stimuli [4] | difference [5]
CN1CCN(C2=Nc3cc(Cl)ccc3Nc3ccccc32)CC1 [Clozapine] | 9.35 | -11.3 | 37.7 | -6.72 | 5.08
NS(=O)(=O)c1cc2c(cc1C(F)(F)F)NC(Cc1ccccc1)NS2(=O)=O (stereo not given) [Bendroflumethiazide] | 1.38 | -5.47 | 3.78 | -7.63 | -4.26
CC(C)(O/N=C(\C(=O)N[C@@H]1C(=O)N2C(C(=O)[O-])=C(C[n+]3ccccc3)CS[C@H]12)c1csc(N)n1)C(=O)O [Ceftazidime (hydrate)] | -0.0444 | 0.0878 | 3.86 | 0.293 | 4.55
O=C(O)CCNC(=O)c1ccc(/N=N/c2ccc(O)c(C(=O)O)c2)cc1 [Balsalazide] | 4.51 | 9.09 | 15 | 1.8 | 4.25
CCC1(C)CC(=O)NC1=O (stereo not given) [Ethosuximide] | 2.89 | 4.52 | -3.89 | 4.09 | 0.956
O=c1[nH]c(=O)n([C@H]2C[C@H](O)[C@@H](CO)O2)cc1F [Floxuridine] | 5.02 | -2.11 | 5.28 | -3.55 | 1.72
OCCN1CCN(CCCN2c3ccccc3Sc3ccc(C(F)(F)F)cc32)CC1 [Fluphenazine (hydrochloride)] | 23.3 | 5.93 | 15.6 | -10.4 | -5.63
COc1ccccc1OCC(O)CN1CCN(CC(=O)Nc2c(C)cccc2C)CC1 (stereo not given) [Ranolazine (hydrochloride)] | 14.6 | -5.16 | 4.7 | 3.56 | 2.81
Cc1c(-c2ccccc2)oc2c(C(=O)OCCN3CCCCC3)cccc2c1=O [Flavoxate (hydrochloride)] | 8.74 | 1.49 | 13.3 | -3.99 | 8.27
C=C1CC[C@H](O)C/C1=C/C=C1\CCC[C@]2(C)[C@@H]([C@H](C)CCCC(C)(C)O)CC[C@@H]12 [25-hydroxy Vitamin D3] | 4.23 | -8.24 | 8.17 | -5.95 | -5
N[C@@H](Cc1cc(I)c(Oc2cc(I)c(O)c(I)c2)c(I)c1)C(=O)O [L-Thyroxine] | 12.1 | -4.02 | 7.61 | -1.15 | 1.95
C[C@@H](NCCCc1cccc(C(F)(F)F)c1)c1cccc2ccccc12 [Cinacalcet (hydrochloride)] | -1.68 | 0.605 | 10.2 | -9.83 | -16.5
NCC[C@H](O)C(=O)N[C@@H]1C[C@H](N)[C@@H](O[C@H]2O[C@H](CN)[C@@H](O)[C@H](O)[C@H]2O)[C@H](O)[C@H]1O[C@H]1O[C@H](CO)[C@@H](O)[C@H](N)[C@H]1O [Amikacin] | 5.08 | 3.94 | 10.9 | 2.17 | 6.4
C[C@@H]1CCO[C@H]2Cn3cc(C(=O)NCc4ccc(F)cc4F)c(=O)c(O)c3C(=O)N12 [Dolutegravir] | 9.08 | 3.83 | 7.43 | 1.07 | 7.64
Cc1c(OCC(F)(F)F)ccnc1C[S@@+]([O-])c1nc2ccccc2[nH]1 [(R)-Lansoprazole] | 7.16 | 4.39 | 7.03 | -1.38 | 1.12
NC(=O)N1c2ccccc2C=Cc2ccccc21 [Carbamazepine] | -5.41 | 5.12 | -2.57 | 0.458 | 11.2
CN1CCC[C@@H]1CCO[C@](C)(c1ccccc1)c1ccc(Cl)cc1 [Clemastine (fumarate)] | 26.5 | -6.88 | -0.468 | -2.97 | 6.17
CCN1CCN(C(=O)N[C@@H](C(=O)N[C@@H]2C(=O)N3[C@@H]2SC(C)(C)[C@@H]3C(=O)O)c2ccccc2)C(=O)C1=O [Piperacillin (sodium salt)] | 2.92 | 2.6 | 14.2 | -3.02 | 5.57
Cn1c(=O)c2c(ncn2C)n(C)c1=O [Caffeine] | 5.33 | 2.45 | 2.64 | 7.15 | 4.07
CCCCCCOC(=O)CCC(=O)CN [Hexaminolevulinate (hydrochloride)] | 5.6 | 3.54 | 2.02 | 7.86 | 2.47
CC(C)C(=O)Nc1ccc([N+](=O)[O-])c(C(F)(F)F)c1 [Flutamide] | 2.83 | -7 | -6.35 | -14.3 | -13.7
CCCc1nn(C)c2c(=O)[nH]c(-c3cc(S(=O)(=O)N4CCN(C)CC4)ccc3OCC)nc12 [Sildenafil Citrate] | 4.08 | -0.935 | -7.02 | -0.835 | 5.26
Nc1ccn([C@@H]2CS[C@H](CO)O2)c(=O)n1 [Lamivudine] | 0.811 | 2.66 | 9.03 | 2.12 | 2.14
CCOC(=O)[C@H](CCc1ccccc1)N[C@@H](C)C(=O)N1Cc2ccccc2C[C@H]1C(=O)O [Quinapril (hydrochloride)] | -1.99 | -2.06 | 12.4 | -0.155 | 2.4

Compound | difference in excitability [1] | difference in startle response [2] | difference in activity during first hour [3] | difference in habituation to acoustic stimuli [4] | difference [5]
CCN(CC)C(=O)/C(C#N)=C/c1cc(O)c(O)c([N+](=O)[O-])c1 [Entacapone] | 5.12 | -3.47 | 4.7 | 3.38 | 3.62
CC(=O)[C@]1(O)Cc2c(O)c3c(c(O)c2[C@@H](O[C@H]2C[C@H](N)[C@H](O)[C@H](C)O2)C1)C(=O)c1ccccc1C3=O [Idarubicin (hydrochloride)] | 12.5 | -1.2 | -5.02 | 1.34 | -1.01
C#Cc1cccc(Nc2ncnc3cc(OCCOC)c(OCCOC)cc23)c1 [Erlotinib] | 4.3 | -6.74 | -6.91 | -0.321 | -4.8
O=C(c1ccc(OCCN2CCCCC2)cc1)c1c(-c2ccc(O)cc2)sc2cc(O)ccc12 [Raloxifene (hydrochloride)] | 22 | -0.808 | -9.71 | 2.6 | 1.59
C/C(=C\c1csc(C)n1)[C@@H]1C[C@@H]2O[C@]2(C)CCC[C@H](C)[C@H](O)[C@@H](C)C(=O)C(C)(C)[C@@H](O)CC(=O)N1 [Ixabepilone] | 0.28 | -3.45 | 16.6 | 5.42 | -1.72
CCN(CC)C(=S)SSC(=S)N(CC)CC [Disulfiram] | 12.2 | -15.9 | 38.4 | -13 | -9.71
COc1ccc(OC)c(C(O)CNC(=O)CN)c1 (stereo not given) [Midodrine (hydrochloride)] | 7.59 | -5.94 | 6.73 | 0.23 | 5.44
CCCCC(C)(O)C/C=C/[C@H]1[C@H](O)CC(=O)[C@@H]1CCCCCCC(=O)OC (mixture of isomers) [Misoprostol] | 9.78 | 0.222 | -2.79 | 7.1 | -1.41
OCc1cc(C(O)CNCCCCCCOCCCCc2ccccc2)ccc1O (stereo not given) [Salmeterol (xinafoate)] | 12.9 | -5.05 | 20.1 | -7.62 | 7.79
CC[C@@]1(O)C(=O)OCc2c1cc1n(c2=O)Cc2cc3c(CN(C)C)c(O)ccc3nc2-1 [Topotecan (hydrochloride)] | 4.94 | -0.393 | 0.473 | -4.39 | 1.01
OC(CNCC(O)C1CCc2cc(F)ccc2O1)C1CCc2cc(F)ccc2O1 (stereo not given) [Nebivolol (hydrochloride)] | 9.49 | -4.14 | 2.55 | -2.7 | -10.6
CC(C)C[C@H](NC(=O)[C@H](CCc1ccccc1)NC(=O)CN1CCOCC1)C(=O)N[C@@H](Cc1ccccc1)C(=O)N[C@@H](CC(C)C)C(=O)[C@@]1(C)CO1 [Carfilzomib] | 5.53 | -0.402 | 4.53 | 2.38 | 4.24
C[C@H](N[C@@H](CCc1ccccc1)C(=O)O)C(=O)N1CCC[C@H]1C(=O)O [Enalaprilat (hydrate)] | -0.583 | -2.87 | 9.36 | 1.38 | 1.55
C[N+](C)(C)C[C@H](O)CC(=O)[O-] [L-Carnitine] | -2.51 | -2.46 | 8.51 | 4 | 3.58
N[C@@H]1CCCCN(c2c(F)cc3c(=O)c(C(=O)O)cn(C4CC4)c3c2Cl)C1 [Besifloxacin (hydrochloride)] | 13 | 0.0054 | 5.97 | -5.08 | 0.455
COc1nc(N)nc2c1ncn2[C@@H]1O[C@H](CO)[C@@H](O)[C@@H]1O [Nelarabine] | 19.6 | 1.82 | -4.45 | -0.162 | 2.02
CCCc1cc(=O)[nH]c(=S)[nH]1 [Propylthiouracil] | 7.08 | 1.86 | 3.37 | -0.81 | 1.84
O=C(O)COCCN1CCN([C@H](c2ccccc2)c2ccc(Cl)cc2)CC1 [(R)-Cetirizine (hydrochloride)] | 5.78 | -3.02 | -1.26 | 6.23 | 5.37
Cc1cc(NS(=O)(=O)c2ccc(N)cc2)no1 [Sulfamethoxazole] | 0.0564 | 4.25 | 9.59 | 3.04 | 8.31
C[N+]1(C)[C@@H]2C[C@@H](OC(=O)C(O)(c3cccs3)c3cccs3)C[C@H]1[C@@H]1O[C@@H]12 [Tiotropium (bromide)] | -0.664 | -4.87 | -7.11 | -4.6 | -6.76
Cc1cc(C2CCCCC2)n(O)c(=O)c1 [Ciclopirox] | 3.8 | -2.37 | 8.43 | 5.39 | 8.2
CCCCc1nc(Cl)c(CO)n1Cc1ccc(-c2ccccc2-c2nnn[nH]2)cc1 [Losartan (potassium salt)] | 3.08 | 0.6 | 6.85 | -4.35 | -1.12
O=C(c1cc(Cc2n[nH]c(=O)c3ccccc23)ccc1F)N1CCN(C(=O)C2CC2)CC1 [Olaparib] | -5.41 | -4.44 | 2.13 | -3.55 | 4.86
